High-throughput results (PubChem)
Pf apPOL block = Pf-apPOL inhibitors, biochemical, fluorescence | Plasmodium falciparum apicoplast DNA polymerase (apPOL) | Recombinant Pf-apPOL, molecular beacon fluorescence, 1.5 h | inhibition, % at 10 µM | 210,000 compounds, 0.25% hits | AID 1794808, 2022
mHTT-CaM PPI inh = mutant huntingtin-calmodulin interaction inhibitors – biochemical, AlphaScreen, primary screen | 190,000 compounds, 3.6% hits | inhibition, % at 15 µM | P42858 | AlphaScreen His-mHTT/GST-CaM binding, luminescence;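 also: 0% = both proteins with DMSO and 100% = one protein alone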
Starred values were filed as active, the others as inactive; / = not tested or not shown; ! = not active in a repeat. In the library only some 3.6% were active in any assay of this set; here they are far more common. Rule as the data show it: active = inhibition above about 50%; inactive = the rest.

SMILES	Pf apPOL block	mHTT-CaM PPI inh
COc1cc([N+](=O)[O-])cc2c1NC(C(C)C)C1CC=CC21 (stereo unspecified)	-4	16
CCCOc1ccc(-c2nc3s/c(=C\c4cccnc4)c(=O)n3n2)cc1	5	-1
Cc1ccc(S(=O)(=O)N(Cc2ccco2)c2ccccc2)cc1	-8	-6
O=C(Cc1cccnc1)N1CCCC(OCc2nc(C3CC3)no2)C1 (stereo unspecified)	-4	-7
CCc1cc(-c2[nH]ncc2-c2ccc(F)cc2)c(O)cc1OC	9	74*
O=C(Nc1cccn2ncnc12)c1cccs1	0	4
O=C(Nc1cccc2cccnc12)c1cccc([N+](=O)[O-])c1	1	-1
CC1(C)OC(=O)C(=C2CCCCCN2)C(=O)O1	0	0
N#Cc1sc2nc(-c3ccccc3)ccc2c1N	-6	-42
Oc1c(Cl)cc(Cl)cc1C=NNC(=S)NC1CC2CCC1C2 (stereo unspecified)	-6	/
COc1ccc(C2CC(=O)Nc3n[nH]c(-c4ccccc4)c32)cc1OC (stereo unspecified)	-5	9
COc1cccc(/C=C2\C(=O)NN(c3ccc(Br)cc3)C2=O)c1	1	7
Cc1ccc(S(=O)(=O)Nc2cc(S(=O)(=O)O)c(N)c3c2C(=O)c2ccccc2C3=O)cc1	3	79*
Cc1cccc(NC(=O)COc2ccc(Cl)c(C)c2)n1	0	7
CCOC(=O)c1cc(CNC2CCS(=O)(=O)C2)on1 (stereo unspecified)	/	-2
O=C1/C(=C/c2ccc([N+](=O)[O-])cc2)C=C(c2ccccc2)N1c1ccccc1	-4	4
CCCCNC(=O)CSc1ncccc1C(=O)NCc1cccnc1	-6	5
Oc1cc2c(cc1C(c1ccc3c(c1)OCO3)N1CCOCC1)OCO2 (stereo unspecified)	/	94*
CC1=NN(C(=S)c2ccc(C)cc2)C(C)(O)C1CC(C)C (stereo unspecified)	/	76*
CC(=O)Oc1cc(C(=O)N(c2ccc(C)cc2)C2C=CS(=O)(=O)C2)cc(OC(C)=O)c1OC(C)=O (stereo unspecified)	90*	96*
O=C(Nc1nc(-c2cc3ccccc3oc2=O)cs1)c1ccc(F)cc1	-2	-1
CCOc1ccc2c(=O)c(-c3ccccc3)coc2c1C	-17	4
Cc1ccc(C(=O)Nc2ccc(N3CCCC3)cc2)cc1Cl	-3	100*
Cc1nc2c(C(=O)NCCC(C)C)cnn2c(C)c1Cc1cccc(Cl)c1	-10	-19
CC(NC(=O)c1ccc(F)cc1)C(=O)N1CCN(c2ccccn2)CC1 (stereo unspecified)	1	2
SMILES	Pf apPOL block	mHTT-CaM PPI inh
CCC1CN(C(=O)Nc2cc(C)ccc2OC)c2ccccc2O1 (stereo unspecified)	1	-29
COc1cccc(C2C3CN(Cc4ccccc4)CC=C3C(C(=O)O)=C(N)C2(C#N)C#N)c1 (stereo unspecified)	94*	47
COc1ccc(-c2nnc(-c3cccc([N+](=O)[O-])c3)o2)cc1	6	-13
Brc1ccc2[nH]c3c(c2c1)CCCCC3	/	53*
COc1cc(C(O)CO)ccc1O (stereo unspecified)	-5	/
Cc1ccccc1NC(=O)CCC(=O)N1CCCn2nc(-c3cccn3C)cc21	-2	31
COc1cc(C2CC(=O)Oc3c(C(CCN4CCCC(C)C4)c4ccc(N(C)C)cc4)c(OC)cc(OC)c32)cc(OC)c1OC (stereo unspecified)	-4	86*
Cc1ccc(CN2C(=O)NC3(CCN(C(=O)c4cccc(F)c4)CC3)C2=O)cc1	-5	11
COc1ccc(C2C3=C(CC(C)(C)CC3=O)OC3=C2C(=O)CC(C)(C)C3)cc1OC	2	-3
C=C[C@@H]1c2cc(C)ccc2N(S(=O)(=O)c2ccc(C)cc2)[C@H](c2ccc(C(C)(F)F)cc2)C1(C#N)C#N	-6	90*
Cc1noc(C)c1S(=O)(=O)N1CCC(CC(=O)NCCCc2ccccc2)CC1	-1	-6
CCCc1cc(-c2oncc2-c2ccc3c(c2)OCCO3)c(O)cc1OC	3	63*
CCOc1nccnc1NC1CCN(C(=O)COC)CC1	-3	-1
COc1ccc2c(c1)-c1cc(Cl)ccc1S(=O)(=O)N2C(C)=O	-2	87*
Cc1ccc2nc(-c3ccc(C)o3)c(NC(=O)C3CCCCC3)n2c1	3	56*
COc1ccc(CCNC(=O)COc2ccc(Br)cc2C)cc1	-11	-5
CC(=O)CC1(O)C(=O)N(CCC(C)C)c2ccc(C)cc21 (stereo unspecified)	-9	-2
O=C(c1cccc(Br)c1)N1N=C(C(F)(F)F)CC1(O)c1ccc(Cl)cc1 (stereo unspecified)	-2	18
COc1ccc(C=C2OC(=O)c3cc([N+](=O)[O-])ccc32)cc1	-26	/
COc1ccccc1NC(=O)c1ccc(CSc2nc(C)cc(=O)[nH]2)cc1	0	-2
COc1ccccc1-c1nc(C2CCN(C(=O)c3cccc(Cl)c3)CC2)no1	13	63*
CCCc1nc(Cc2ccc(OC)cc2)no1	-3	-23
CCC(C)c1ccc(OCCCN2CCN(C)CC2)cc1 (stereo unspecified)	-7	3
CC(C)CC(=O)Nc1nnc(C2CC(=O)N(c3ccc(S(C)(=O)=O)cc3)C2)o1 (stereo unspecified)	3	10
CC(=O)N(CCC1(c2ccccc2)CCOC(C)(C)C1)Cc1ccc(N(C)C)cc1 (stereo unspecified)	-4	75*
SMILES	Pf apPOL block	mHTT-CaM PPI inh
O=[N+]([O-])c1ccc(N2CCN(S(=O)(=O)Cc3ccccc3)CC2)c(Cl)c1	3	21
Fc1ccc(-c2csc(Nc3ccc(Cl)cc3)n2)cc1	-1	97*
c1ccc(N2N=C3N(c4ccccc4)C2N3c2ccccc2)cc1	/	77*
O=C1C=CC(=NOC2=C(ON=C3C=CC(=O)C=C3)C(=O)c3ccccc3C2=O)C=C1	-14	34
O=C(NCc1ccco1)N1CCC2(CC1)Nc1cc(F)ccc1-n1cccc12	3	47
O=[N+]([O-])c1ccccc1/C=C/CN1CCN(c2ccc(F)cc2)CC1	-22	24
O=C1NN(c2ccc(Cl)cc2)C(=O)/C1=C/c1cccc(Br)c1	-5	95*
CCOc1cc(/C=C2\C(=O)ON=C2C)cc(Cl)c1OCc1cccc(F)c1	-2	87*
CC(NC(=O)C1CCN(Cc2cn(C)c3ccccc23)CC1)c1ccc(F)cc1 (stereo unspecified)	-1	7
CCOC(=O)COc1cccc2c1CCN(Cc1ccc(Cl)cc1)C2=O	-18	46
O=C(CN1C(=O)C(c2ccccc2)=NC12CCCCCC2)Nc1ccc(F)cc1	-4	-5
Cc1ccccc1CN1C(=O)/C(=C/C(=O)O)Sc2ccccc21	28	27
COc1cc(C=Nc2cccc3c(=O)[nH][nH]c(=O)c23)c([N+](=O)[O-])cc1OC	-1	13
COc1cc(NC(=O)Nc2ccccc2C)c(OC)cc1Cl	-4	3
O=C(Nc1ccccc1Br)N1CCn2cccc2C1Cc1ccccc1 (stereo unspecified)	1	52*
COc1ccc(Nc2nc(C(=O)Nc3ccc4c(c3)OCCO4)cs2)c(OC)c1	4	53*
Cc1ccc(NC(=O)c2cccc3[nH]cc(CN4CCSCC4)c23)cc1	-4	9
C#CC1(OCC(O)CNC(C)(C)CC(C)(C)C)CCCCC1 (stereo unspecified)	-5	-7
O=C(c1ccc(Cl)cc1)N1CCN(c2ccc([N+](=O)[O-])c(Sc3ccccn3)c2)CC1	0	38
CC(C)(C)c1cnnn1-c1ccc(NC(=O)/C=C/c2ccc3c(c2)OCO3)cc1	-1	9
